# Whole data set: some 8,300 sequences, median “log2 fold change of degron read counts, EGFP-low vs EGFP+ sorted cells (limma voom), compound-induced degradation” near -1.1, cut for the highest 2% near 3.2. What follows is part of a selection rich in the highest values, with near analogues and random picks from the rest.
# T1: CRBN, Q96SW2
# T1 chain: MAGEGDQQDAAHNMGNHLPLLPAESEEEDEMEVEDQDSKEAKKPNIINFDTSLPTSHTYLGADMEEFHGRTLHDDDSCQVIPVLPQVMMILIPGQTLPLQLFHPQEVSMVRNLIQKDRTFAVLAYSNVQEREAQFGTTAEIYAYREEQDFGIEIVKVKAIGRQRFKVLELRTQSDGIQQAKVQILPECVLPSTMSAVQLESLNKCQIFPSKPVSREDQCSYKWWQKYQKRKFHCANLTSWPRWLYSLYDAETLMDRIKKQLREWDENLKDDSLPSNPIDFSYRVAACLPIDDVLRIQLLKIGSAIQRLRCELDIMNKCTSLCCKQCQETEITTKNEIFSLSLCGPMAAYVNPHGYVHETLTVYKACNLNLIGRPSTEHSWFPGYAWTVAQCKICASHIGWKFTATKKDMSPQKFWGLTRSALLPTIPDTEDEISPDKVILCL
# Biological target: T1, CRBN, Q96SW2
# Test: log2 fold change of degron read counts, EGFP-low vs EGFP+ sorted cells (limma voom), compound-induced degradation; higher = more compound-induced degradation of the degron-EGFP fusion; degrons are variants of IKZF1/3 zinc finger 2; compound dose not given here
# Conditions: Jurkat, 18 h
# [1] = compound: compound 19 (5-tert-butyl-thalidomide)
# [2] = compound: compound 22 (5-morpholino-thalidomide)
# [3] = compound: compound 33 (diphenyl IMiD analogue)
# 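Further: pooled lentiviral library of zinc finger degron-EGFP fusions in mCherry-positive Jurkat cells, FACS-sorted after compound exposure, with degron abundance counted by next-generation sequencing.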
Sequence,log2 fold change of degron read counts [1],log2 fold change of degron read counts [2],log2 fold change of degron read counts [3],log2 fold change of degron read counts (compound: thalidomide)
"FTCNQCGALFTQKGNLLRHIKL [46F_47T_49N_50Q_52G_53A_54L_55F_67L_, Q9UKT9]",-2.64,-2.95,-1.35,-2.16
"FRCEICGRWFTQKGNLLRHIKL [46F_47R_49E_50I_52G_53R_54W_55F_67L_, Q9UKT9]",-2.31,-2.38,-1.89,0.776
"FFCPICGHAFTQKGNLLRHIKL [46F_47F_49P_50I_52G_53H_54A_55F_67L_, Q9UKT9]",-0.981,-1.5,-0.604,-1.29
"FHCNQCGACFTQKGNLLRHIKL [46F_47H_49N_50Q_52G_53A_54C_55F_67L_, Q9UKT9]",-1.49,-1.87,-1.86,-2.37
"LRCNQCGFLCTQKGNLLRHIKL [46L_47R_49N_50Q_52G_53F_54L_55C_67L_, Q9UKT9]",-1.18,-1.92,-1.55,-1.3
"FLCSVCGHVFTQKGNLLRHIKL [46F_47L_49S_50V_52G_53H_54V_55F_67L_, Q9UKT9]",-2.42,-2.11,-2.5,-2.18
"FFCEQCGAAFTQKGNLLRHIKL [46F_47F_49E_50Q_52G_53A_54A_55F_67L_, Q9UKT9]",0.842,1.01,0.32,-1.11
"FTCNQCGAMFTQKGNLLRHIKL [46F_47T_49N_50Q_52G_53A_54M_55F_67L_, Q9UKT9]",-2.5,-2.41,-1.29,-1.58
"FWCPQCGARFTQKGNLLRHIKL [46F_47W_49P_50Q_52G_53A_54R_55F_67L_, Q9UKT9]",0.926,3.08,0.0765,0.0591
"FTCEVCGAQFTQKGNLLRHIKL [46F_47T_49E_50V_52G_53A_54Q_55F_67L_, Q9UKT9]",-0.192,2.19,2.27,2.79
"FGCEVCGAQFTQKGNLLRHIKL [46F_47G_49E_50V_52G_53A_54Q_55F_67L_, Q9UKT9]",3.18,2.36,1.12,0.866
"FFCEVCGAQFTQKGNLLRHIKL [46F_47F_49E_50V_52G_53A_54Q_55F_67L_, Q9UKT9]",3.36,3.6,2.42,1.89
"FCCNQCGREFTQKGNLLRHIKL [46F_47C_49N_50Q_52G_53R_54E_55F_67L_, Q9UKT9]",-3.21,-3.01,-3.16,-3.5
"FYCDVCGAIFTQKGNLLRHIKL [46F_47Y_49D_50V_52G_53A_54I_55F_67L_, Q9UKT9]",0.745,0.688,-0.626,-1.86
"LYCEICGFWCTQKGNLLRHIKL [46L_47Y_49E_50I_52G_53F_54W_55C_67L_, Q9UKT9]",1.69,1.16,1.94,0.136
"FDCEICGAGFTQKGNLLRHIKL [46F_47D_49E_50I_52G_53A_54G_55F_67L_, Q9UKT9]",1.89,-1.13,-0.599,-0.0656
"FACEICGAGFTQKGNLLRHIKL [46F_47A_49E_50I_52G_53A_54G_55F_67L_, Q9UKT9]",3.75,1.86,0.304,0.339
"FFCEICGAGFTQKGNLLRHIKL [46F_47F_49E_50I_52G_53A_54G_55F_67L_, Q9UKT9]",3.51,2.9,1.61,0.677
"FNCEICGAGFTQKGNLLRHIKL [46F_47N_49E_50I_52G_53A_54G_55F_67L_, Q9UKT9]",3.46,0.722,-0.0429,-0.254
"FNCEQCGAGFTQKGNLLRHIKL [46F_47N_49E_50Q_52G_53A_54G_55F_67L_, Q9UKT9]",-0.14,-2.54,-2.33,-2.8
"FRCEICGAGFTQKGNLLRHIKL [46F_47R_49E_50I_52G_53A_54G_55F_67L_, Q9UKT9]",2.78,1.83,2.46,1.7
"FICEICGAGFTQKGNLLRHIKL [46F_47I_49E_50I_52G_53A_54G_55F_67L_, Q9UKT9]",0.51,2.54,1.87,2.76
"FTCEICGAGFTQKGNLLRHIKL [46F_47T_49E_50I_52G_53A_54G_55F_67L_, Q9UKT9]",2.35,2.19,2.28,2.27
"FHCEICGAGFTQKGNLLRHIKL [46F_47H_49E_50I_52G_53A_54G_55F_67L_, Q9UKT9]",3.51,1.13,1.93,-0.622
"FWCNICGAFFTQKGNLLRHIKL [46F_47W_49N_50I_52G_53A_54F_55F_67L_, Q9UKT9]",1.6,2.32,0.971,-0.294
"FKCNVCGASFTQKGNLLRHIKL [46F_47K_49N_50V_52G_53A_54S_55F_67L_, Q9UKT9]",-1.29,-2.06,-3.02,-1.88
"FFCNQCGRKFTQKGNLLRHIKL [46F_47F_49N_50Q_52G_53R_54K_55F_67L_, Q9UKT9]",-2.1,-2.17,-2,-2.57
"FRCPVCGAFFTQKGNLLRHIKL [46F_47R_49P_50V_52G_53A_54F_55F_67L_, Q9UKT9]",-0.609,-0.0858,1.19,1.19
